Source: PubChem BioAssay
AmpC inh detg: AmpC beta-lactamase inhibition with detergent present | AID 485294 | Potency, µM (titrated, usually from 114 µM), for inactives: at the top dose activity change, negative = inhibition, actives largely listed as inhibitors | 0.041% of 370,000 active | AmpC hydrolysis of nitrocefin, absorbance 480 nm, 0.01% Triton | P00811;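 note: 0% = no-compound wells and -100% = no-enzyme wells; nearly all actives have a fitted effect of over 25% in size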
Target sequence (P00811 whole entry, looked up): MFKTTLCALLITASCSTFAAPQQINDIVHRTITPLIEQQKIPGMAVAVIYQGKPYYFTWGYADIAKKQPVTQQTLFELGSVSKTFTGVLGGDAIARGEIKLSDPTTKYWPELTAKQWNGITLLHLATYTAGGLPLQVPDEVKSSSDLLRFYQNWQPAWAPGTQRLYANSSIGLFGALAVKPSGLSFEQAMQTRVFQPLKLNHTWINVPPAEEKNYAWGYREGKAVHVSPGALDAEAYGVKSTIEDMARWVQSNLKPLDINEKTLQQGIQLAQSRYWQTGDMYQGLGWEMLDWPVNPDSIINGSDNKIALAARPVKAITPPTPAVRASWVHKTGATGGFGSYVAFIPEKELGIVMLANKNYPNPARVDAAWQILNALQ
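20 mM phosphate pH 7.0 + 0.01% (detergent screen) or 0.0001% Triton X-100; 5.3 nM AmpC reagent; cpd preinc 15 min RT; nitrocefin (800 uM stock) to start; A480 q20 s × 4 min; Activity was normalised to no-enzyme and no-compound control wells.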
AMA1-RON2 inh: AMA1-RON2 (P. falciparum) interaction inhibition; Potency, µM (highest dose often 58.2 µM), inactives show top-dose activity change, negative = inhibition, actives largely listed as inhibitors; AID 720542; 0.2% of 360,000 active; AlphaScreen AMA1-biotinylated RON2 peptide binding;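 note: 0% = vehicle wells and -100% = peptide control; nearly all actives have a fitted effect of over 45% in size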
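AMA1 (3D7) with his tag at 25 nM final met compounds first, then biotinylated RON2 peptide at 25 nM; detection used donor plus acceptor beads, 10 µg/mL apiece, read by AlphaScreen after 30 min at room temperature.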
AmpC no deterg: AmpC beta-lactamase inhibition without detergent; P00811; AmpC nitrocefin hydrolysis, absorbance 480 nm, 0.0001% Triton; 0.52% of 330,000 active; Potency, µM (titrated, usually from 57.1 µM), for inactives: at the top dose activity change, negative = inhibition, usual class: inhibitors;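 note: plate controls were no compound for no effect and no enzyme for full effect; nearly all actives have a fitted effect of over 20% in size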
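20 mM phosphate pH 7.0 + 0.01% (detergent screen) or 0.0001% Triton X-100; 5.3 nM AmpC reagent; cpd preinc 15 min RT; nitrocefin (800 uM stock) to start; A480 q20 s × 4 min; Activity was normalised to no-enzyme and no-compound control wells.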
Pf growth 48h: inhibits P. falciparum growth in the first generation, 48 h | P. falciparum luciferase growth in erythrocytes, 48 h | Potency, µM (doses to about 28.7 µM), inactives show at the highest dose activity change, negative = inhibition, actives largely listed as inhibitors | 5.9% of 310,000 active | AID 504832
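Read-out is firefly luciferase luminescence from an integrated reporter in P. falciparum, so falling signal marks reduced parasite growth. Infected erythrocytes were at 2% hematocrit and 0.1% parasitemia (final) in Albumax-supplemented RPMI 1640.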
HCV inh: HCV inhibition; Huh7.5.1 HCVcc-Cre infection, luciferase reporter, 44 h; Potency, µM (series often up to 41.8 µM), without a hit: at the top dose activity change, negative = inhibition, most hits filed as inhibitors; 3.4% of 340,000 active
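HCVcc-Cre virus at an moi near 0.5 was added right after compound to cells cultured 4 h from seeding (1,000 cells/well). Luciferase activity was determined 44 h later, 15 min after substrate addition at RT.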
Pf growth 96h: inhibits malaria parasite growth, 96 h; 6.9% of 320,000 active; AID 504834; P. falciparum luciferase reporter growth, 96 h; Potency, µM (titrated, usually from 28.7 µM), for inactives: at the top dose activity change, negative = inhibition, usual class: inhibitors
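Luminescence readout: decreased luciferase signal marks inhibited growth of reporter-expressing P. falciparum in infected red cells (2% hematocrit, 0.05% parasitemia final), exposed to compound two generations (96 h, 37 C, 5% CO2).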
Active calls of the source: *; ? = inconclusive; · = no result shown; [ ] = another dose, or the depositor's remark. Shown are actives, neighbours in structure and some others; about 11% of the full set was active somewhere. Calls come from the whole dose curve; as a rule, active = well fitted curve in the direction sought with a large enough effect; inconclusive = small, poorly fitted or top-dose-only effect, or another doubt; inactive = no such curve, though single readings can be large; an effect the other way counts as inactive or inconclusive. Unless noted, % is set by controls: 0 for no effect and ±100 for the full control effect; potency is the fitted concentration of half-maximal effect.

SMILES | AmpC inh detg | AMA1-RON2 inh | AmpC no deterg | Pf growth 48h | HCV inh | Pf growth 96h
CCN1CCOC(=O)C1CC(=O)Nc1cc(Cl)ccc1C (centres undefined) | -2% | · | · | · | · | ·
CCCCN(CCCC)CCn1cnc2c([nH]c3ccc(OC)cc32)c1=O | ? | -2% | 20µM* | ? | -2% | ?
O=C1NC(=O)/C(=C\c2ccccc2OCc2ccc([N+](=O)[O-])cc2)N1 | ? | 0% | -15% | 29% | ? | 12µM*
COc1ccccc1[C@@H]1C(c2cccc(Cl)c2)=NN(c2ccccc2)[C@H]1C(=O)N1CCOC1=O | -3% | 39% | -7% | 15µM* | 3% | 10µM*
CCCCN(CC)CCCNC(=O)c1cn(-c2ccc(OC)cc2)c(=O)c2ccccc12 | -2% | 4% | -16% | -9% | 3% | 7.4µM*
CC(C)=CCN1CCN(Cc2cccc3nccnc23)CC1CCO (centres undefined) | 8% | 7% | -17% | 32% | 5% | ?
O=C(NCCSc1c(-c2ccc(Br)cc2)[nH]c2ccccc12)c1ccc(S(=O)(=O)N2CCOCC2)cc1 | 6% | · | · | · | · | ·
CC(=O)c1c(C)[nH]c(C(=O)OCC(=O)NCCC2=CCCCC2)c1C | 0% | -17% | -6% | 13µM* | ? | ?
CC(C)(C)OC(=O)N1CCC(c2c(C(=O)N3CCN(C(=O)c4ccco4)CC3)cnn2-c2ccccc2Cl)CC1 | -3% | · | · | · | · | ·
CCc1ccc(C(=O)CSc2nc3cc(S(=O)(=O)N4CCOCC4)ccc3n2CC)cc1 | -15% | -3% | 30% | ? | ? | 10µM*
Cc1cccc(N2CCN(Cc3cc(=O)oc4cc(C)ccc34)CC2C)c1 (centres undefined) | 25% | · | · | · | · | ·
COc1cc(C2C(C(=O)OC(C)C)=C(C)N=C3SCCC(=O)N32)ccc1OCc1ccccc1 (centres undefined) | -7% | · | · | · | · | ·
CCN(C(=O)[C@@H]1CCCN1C(=O)c1cccs1)c1nc2cc(Cl)ccc2s1 | ? | -28% | 141% | 11% | 10µM* | 1%
CCc1ccc(NC(=O)CCCc2nnc3n(CC(C)C)c(=O)c4sccc4n23)cc1 | -4% | · | · | · | · | ·
CCOC(=O)c1ccc(NC(=O)CCn2c(=O)c3cccn3c3cccnc32)cc1 | -10% | · | · | · | · | ·
CN(C)c1ccc(C(C(=O)NC2CCCCC2)N(Cc2ccco2)C(=O)c2snc(C(N)=O)c2N)cc1 (centres undefined) | -9% | -12% | -2% | ? | 11µM* | -12%
O=C(Nc1ccccc1)NC1(C(=O)NCc2cccs2)CCCCC1 | 2% | -3% | 0.14µM* | 3% | -5% | 13%
COc1cc(C(=O)Nc2ccccc2OCc2cc(=O)n3c(C)csc3n2)cc(OC)c1OC | 10% | · | · | · | · | ·
O=C(CSc1nnc2ccc3ccccc3n12)Nc1ccccc1Cl | 15% | · | · | · | · | ·
CN1/C(=C\C(=O)Nc2cccc(Cl)c2)C(C)(C)c2ccccc21 | -1% | 11% | -36% | ? | 32µM* | ?
Cc1ccc(O)c(C(=O)c2cnc3c(c2)c(=O)n(C)c(=O)n3C)c1 | -12% | -4% | 1% | ? | ? | 10µM*
Cc1nonc1C(=O)N/N=C/c1ccc([N+](=O)[O-])o1 | ? | 19% | -19%[11.4 µM] | ? | ? | ?
CSc1nc2sc3c(c2c(=O)n1C)CCC3 | -6% | -5% | -12% | 2% | ? | 67%
COC(=O)C1=C(c2ccc(F)cc2F)C[C@@H]2CC[C@H]1N2C(=O)NCCOc1ccccc1 | 6% | 7% | 32% | ? | 21% | 4.1µM*
COCCn1c(C)cc(C2=NNC(=Nc3ccccc3F)SC2)c1C | -1% | 17% | 14% | · | -19% | 3.7µM*
SMILES | AmpC inh detg | AMA1-RON2 inh | AmpC no deterg | Pf growth 48h | HCV inh | Pf growth 96h
Cc1ccccc1NC(=O)C1CCN(c2cc(-c3ccccc3)nc3ncnn23)CC1 | -2% | -3% | -8% | 7.4µM* | 32% | -19%
C=CCc1cccc(C=Nc2c[nH]c(=O)[nH]c2=O)c1O | -11% | 49% | -3% | 0% | 12% | -22%
COc1ccc(CN2CC(=O)N(c3cc(Cl)ccc3OC)C2=S)cc1OC | ? | -9% | 68% | 9.3µM* | 11µM* | -4%
Cc1sc(N)nc1-c1ccc(Oc2ccccc2)cc1 | 2% | 37% | -39% | 63% | 14µM* | ?
COc1ccc(-c2oc3cc(O)c(OC)c(O)c3c(=O)c2OC)cc1 | 1% | -4% | -43% | ? | -27% | ?
Cc1ccccc1OCCC(=O)Nc1cc(S(=O)(=O)N2CCOCC2)ccc1OC(C)C | 2% | -4% | 162% | 15µM* | ? | 13µM*
COc1ccc(/C=C2\CCn3c2nc2cc(C(=O)O)ccc2c3=O)cc1OC | 8% | 5% | -24% | 89% | -6% | -17%
O=C(CSc1nc2c(oc3ccccc32)c(=O)[nH]1)Nc1cccc(Cl)c1 | 3% | · | · | · | · | ·
CCOc1ccc(C(=O)c2cn(Cc3ccccc3)c3c(F)cc(F)cc3c2=O)cc1 | -10% | · | · | · | · | ·
N=c1n(CCN2CCCC2)c2ccccc2n1CC(O)c1ccc(Cl)c(Cl)c1 (centres undefined) | 5% | -4% | -2% | ? | 11µM* | 121%
O=C(NC1CCCC1)c1ccc([N+](=O)[O-])s1 | ? | 7% | -17% | 1% | ? | 10µM*
O=C(COC(=O)c1cc(S(=O)(=O)N2CCCCC2)ccc1N1CCOCC1)c1ccccc1 | ? | 5% | 44% | 8.3µM* | -9% | ?
Cc1ccc(Cn2nnc3c(=O)[nH]c(C4CCN(C(=O)Cc5cccs5)CC4)nc32)cc1 | -6% | 6% | 58% | -50% | 15% | ?
CCC(=O)Nc1sc2c(c1C(=O)Nc1ccc(Br)cc1)CCCCC2 | 7% | · | · | · | · | ·
COc1cc(NS(=O)(=O)c2ccc(NC(=O)c3cccc(F)c3)cc2)nc(OC)n1 | -3% | · | · | · | · | ·
O=C(NC1CCN(Cc2ccccc2)CC1)C1CCN(S(=O)(=O)c2ccc(Cl)cc2)CC1 | 1% | 6% | -4% | ? | 10µM* | ?
COc1ccc(C2c3ccc(O)cc3Oc3ncn(Cc4ccccc4)c(=N)c32)cc1OC (centres undefined) | -8% | 3% | 4% | 12µM* | -11% | ?
CC(C)c1ccc(S(=O)(=O)N2CCN(C(C)C(=O)Nc3ccccc3-c3ccccc3)CC2)cc1 (centres undefined) | -10% | -3% | -1% | 9.3µM* | 1% | 5.2µM*
Cc1cccc(OCC(=O)N(Cc2sccc2C)C2CCS(=O)(=O)C2)c1 (centres undefined) | 7% | · | · | · | · | ·
CCS(=O)(=O)Nc1cc(-c2cn3ccc(C)cc3n2)ccc1C | 22% | · | · | · | · | ·
COc1ccc(CC(=O)Nc2nc(C(C)(C)C)cs2)cc1 | 4% | -4% | -25% | -7% | 10µM* | -12%
